In the library only some 2.1% were active in any assay of this set; here they are far more common.
PrP 5UTR inh – inhibition of PrP 5' UTR reporter expression. AID 488862, 2010. cell-based PrP 5' UTR mRNA reporter, plate reader. 340,000 compounds, 0.35% hits. inhibition, % (no concentration beside the values); in the data active = inhibition above about 52%; note: 0 = median of the neutral control wells
PfHsp40 rescue – rescue of yeast from PfHsp40 toxicity, primary screen, S. cerevisiae, ATP luminescence. AID 504582, 2011. 340,000 compounds, 0.68% hits. growth rescue, % at 12.5 µM. S. cerevisiae expressing PfHsp40, growth rescue; in the data active = growth rescue above about 28%, passing the limit was not always enough;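 note: yeast W303a lacking pdr1 and pdr3 grown in galactose medium; growth measured after three days at 30 °C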
BJeLR viability – MLPCN primary cell-based screen for lethality selective to Ras in HRASV12 cells; AID 1554, 2009; inhibition, % (no concentration beside the values); BJeLR (HRASV12) viability, CellTiter-Glo ATP luminescence, 48 h; 300,000 compounds, 0.17% hits; in the data active = inhibition above about 50%
MazF activator – activators of E. coli MazEF toxin-antitoxin RNase, primary screen, biochemical, fluorescence, uHTS | Endoribonuclease toxin MazF (Escherichia coli (strain K12)), P0AE70 | FAM/BHQ RNA-DNA oligo cleavage fluorescence, 5 h | activation, % at 20 µM | 350,000 compounds, 0.32% hits; in the data active = activation above about 50%
Target sequence (P0AE70 whole entry, looked up): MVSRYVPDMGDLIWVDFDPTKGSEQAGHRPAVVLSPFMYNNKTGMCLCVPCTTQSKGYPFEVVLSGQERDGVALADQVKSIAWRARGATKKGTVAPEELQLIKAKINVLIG
PrPC TRFRET – inhibitors of human cell surface prion protein PrPC, primary screen, cell-based, TR-FRET; Major prion protein (Homo sapiens), P04156; TR-FRET read-out; inhibition, % at 13.8 µM; 370,000 compounds, 0.43% hits; AID 720596, 2013; in the data active = inhibition above about 24%; note: 0% = median of the test wells and 100% = reference compound wells
VHR inh abs – VHR1 phosphatase inhibitors, primary screen, biochemical, absorbance, uHTS | Dual specificity protein phosphatase 3 (Homo sapiens), P51452 | recombinant VHR phosphatase, pNPP absorbance | inhibition, % at 13.3 µM | 290,000 compounds, 0.52% hits | AID 1654, 2009; in the data active = inhibition above about 50%
Target sequence (P51452 whole entry, looked up): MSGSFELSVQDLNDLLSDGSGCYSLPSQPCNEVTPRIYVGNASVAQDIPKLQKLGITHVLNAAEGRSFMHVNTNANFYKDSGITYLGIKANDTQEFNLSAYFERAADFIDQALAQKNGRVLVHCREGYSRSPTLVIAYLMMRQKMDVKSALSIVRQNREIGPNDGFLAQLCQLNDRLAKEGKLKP
Numbers without * were called inactive; ? = inconclusive; / = no result shown; + = active, no number.

SMILES	PrP 5UTR inh	PfHsp40 rescue	BJeLR viability	MazF activator	PrPC TRFRET	VHR inh abs
C[C@H](CO)N1C[C@H](C)[C@@H](CN(C)C(=O)Nc2ccc3c(c2)OCO3)Oc2ccc(NC(=O)NC3CCCCC3)cc2C1=O	-15.9	-0.6	/	4.2	9.6	/
Clc1ccc2c(c1)c1ccccc1n2CN1CCOCC1	-13.0	31.2*	-0.3	-23.2	-2.7	14.7
CN(C)C(=O)CCc1ccc2c3c([nH]c2c1)[C@]1(CCC2CCCC2)[C@@H](C(=O)N2CCOCC2)C[C@H](CC(=O)NC(C)(C)C)C(=O)N1CC3	-8.5	-0.3	/	58.9*	-9.8	/
Cc1ccc(NC(=O)c2ccc(Cl)c(NC(=O)c3cccs3)c2)cc1	-30.3	35.5*	13.3	12.2	1.3	18.5
Cn1cc(C(=O)N/N=C/C=C/c2ccccc2)ccc1=O	-18.9	50.7*	0.9	-1.2	-14.7	34.1
O=C(c1ccc(OC2CCN(CCc3ccccc3)CC2)cc1)N1CCC(CO)CC1	-2.1	-1.0	3.7	-2.0	-12.1	51.3*
CCCC(NC(=O)C(C)N1CCN(S(=O)(=O)c2ccccc2)CC1)c1ccccc1 (stereo not drawn)	-3.7	0.7	/	6.4	-0.2	/
CSc1nc(-c2ccc(N(C)C)cc2)c(C#N)c(=O)n1C	-28.4	1.9	0.8	136.0*	-9.9	12.0
c1ccc(Nc2cccc(Nc3ccccc3)n2)cc1	-31.7	54.3*	-3.8	1.5	-3.5	28.6
Cc1ccc(OCc2n[nH]c(=S)n2-c2ccc(Br)cc2)cc1	-15.5	-0.2	2.2	-18.9	8.3	58.3*
CCCCNC1=CC(=O)C(=O)c2ccccc21	-32.1	-0.6	10.8	-22.8	-31.7	8.5
COc1ccc(NS(=O)(=O)c2cc(C(=O)NNC(=O)c3ccncc3)ccc2OC)c(OC)c1	/	/	/	5.1	-6.6	/
O=C(CSc1nnc(CNC(=O)c2ccco2)o1)Nc1ccc(F)cc1F	-8.4	-0.3	-5.6	9.4	-11.4	52.1*
CCN1/C(=C/c2ccc3cc(C)ccc3[n+]2CC)Sc2ccc3sccc3c21	14.8	0.2	92.4*	-42.1	/	/
COc1ccc(CNS(=O)(=O)c2ccc(-c3cc(C)no3)cc2)cc1	0.7	-1.4	1.2	-7.1	8.3	59.8*
O=C(/C=C/c1ccccc1)CC(=O)c1ccccc1O	-92.2	8.5	7.7	55.2*	-9.0	17.4
CC(=O)Nc1ccc(NS(=O)(=O)c2cccc3nonc23)cc1	-32.0	0.3	0.3	8.6	-8.1	57.5*
CCCN1C(=O)/C(=C/c2c(NCCCOCC)nc3c(C)cccn3c2=O)SC1=S	-14.6	-1.6	/	295.2*	-3.1	3.6
Cc1cccn2c(=O)c(/C=C(\C#N)C(=O)NCc3ccco3)c(N3CCCC(C)C3)nc12 (stereo not drawn)	-10.7	-1.2	-21.4	6.4	-4.2	55.4*
CCN1/C(=C2\OC(=S)N(C)C2=O)C=Cc2ccccc21	22.0	-0.4	3.9	655.7*	-1.2	-4.6
CC(C)(C)C(=O)C(Cc1ccccc1Cl)n1cncn1 (stereo not drawn)	-13.9	24.8	-1.9	1.2	0.7	28.3
CCOC(=O)C1CCN(c2ncnc3c2cnn3-c2ccc(OC)cc2)CC1	4.1	-0.5	/	-5.7	4.2	16.3
Cc1c(C(=O)OCC(=O)N2CC(=O)Nc3ccccc32)oc2ccc(Br)cc12	-28.3	-0.1	67.6*	-27.1	-7.7	14.6
COC1=CC(=O)OC(c2ccco2)C1 (stereo not drawn)	-14.8	-1.1	/	-1.9	0.0	/
CC(=O)Nc1ccc(N/C=C/C(=O)c2ccc(Cl)cc2)cc1	-32.8	2.2	-5.1	56.9*	4.5	7.9
SMILES	PrP 5UTR inh	PfHsp40 rescue	BJeLR viability	MazF activator	PrPC TRFRET	VHR inh abs
CC1(Cc2ccccc2C#N)C(=O)Nc2ccc(-c3ccccc3)cc21 (stereo not drawn)	/	/	/	/	-6.1	/
CCC1(CC)C(=O)NC(=Nc2cccc(C(F)(F)F)c2)NC1=O	-17.1	110.6*	-20.0	6.0	-5.9	-15.7
Cc1cc(-n2c(SCC(=O)NCCC3=CCCCC3)nc3n[nH]c(C)c3c2=N)ccc1Cl	7.2	-1.1	58.6*	2.6	6.9	62.7
Cc1ccc(NC(=O)c2cc(N3C(=O)C=CC3=O)ccc2N2CCOCC2)cc1Cl	-63.0	36.1*	1.5	-4.3	2.4	-0.1
CCOC(=O)/C(=C/c1ccc(OC(=O)c2ccccc2)cc1)C(C)=O	-15.4	311.8*	5.7	-2.8	6.7	2.9
CSc1ccc(CN2CCC(N3CCC(C(=O)NC4CC4)CC3)CC2)cc1	/	/	/	-6.4	8.8	/
CC(C(=O)NC1CCCC1)n1c(-c2ccccn2)nc2ccccc21 (stereo not drawn)	/	/	/	/	0.2	/
Cc1ccc(NC2=C/C(=N/S(=O)(=O)c3cccs3)c3ccccc3C2=O)cc1	41.5	0.0	-7.7	7.8	1.7	-9.9
CCC(Sc1nc(-c2ccccc2)c(-c2ccccc2)[nH]1)C(=O)O (stereo not drawn)	-16.4	2.4	1.3	-4.2	11.1	-20.5
Nc1c(C(=O)C2CC2)sc2nc(-c3ccccc3)cc(C(F)(F)F)c12	41.1	0.5	-3.9	+	-0.7	-28.7
S=C(Nc1ccccc1)Nc1ccc(OCc2ccccc2)cc1	-17.2	-0.5	-14.2	-1.9	3.6	20.5
Cc1ccc(C)c(OCC(=O)Nc2cc(C(=O)O)cc(C(=O)O)c2)c1	39.0	-2.2	4.6	-0.1	3.2	53.3*
Cc1ccc(/C=C2/NC(=O)N(Cc3ccccc3)C2=O)s1	/	-0.6	10.4	41.0	-0.1	9.5
COc1ccccc1N/N=C(\C#N)C(=N)N1CCOCC1	-20.0	-0.8	5.2	10.0	0.1	26.9
COc1ccc(O)c(/C=N/NS(=O)(=O)c2ccc(C)cc2)c1	-14.4	-0.6	0.0	8.9	-11.5	12.2
NC1=C(Cl)C(=O)c2ccccc2C1=O	-25.3	-0.9	/	14.7	-11.5	/
CCOc1ccccc1C(=O)Nc1cc(Cl)ccc1O	-22.9	?	2.2	68.4*	3.3	9.1
CCCN1CCN(C(=O)c2oc3c(Cl)cccc3c2C)CC1	-11.3	1.8	14.5	-16.7	-9.7	56.2*
COc1cc(-c2cc(OC)c(O)c(OC)c2)cc(OC)c1O	-5.0	-0.5	/	5.0	-4.1	/

Source: PubChem BioAssay
